Source: PubChem BioAssay
A selection: hits, their analogues and other compounds. The true share with any hit is near 19%.
DT40 TDP1 no CPT – qHTS for Inhibitors of human tyrosyl-DNA phosphodiesterase 1 (TDP1): qHTS in cells in absence of CPT; Potency, µM (top dose mostly 46.2 µM), without a hit: at the top dose activity change, negative = growth inhibition, usual class: inhibitors; 420,000 compounds, 15% hits; DT40 Tdp1-/- hTDP1 cells, no CPT, ATP luminescence, 48 h; further: potency means the concentration at half of the fitted maximal effect; on the % scale 0 is the no-effect control and ±100 the full control effect; nearly all actives have a fitted effect of over 55% in size
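Camptothecin absent (DMSO only). Human TDP1-complemented DT40 knockout cells, 400 cells/well, 37 °C for minimum 48 hr; ATP measured via CellTiter-Glo, 30 min dark incubation, luminescence.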
SW480 rerep – DNA re-replication induction in SW480 cells. SW480 DNA re-replication, Hoechst DNA content imaging, 48 h. Potency, µM (top dose mostly 46.1 µM), without a hit: top-dose re-replication activation, usual class: activators. 340,000 compounds, 1.8% hits. AID 624297; further: potency means the concentration at half of the fitted maximal effect; % of control where 0% means no effect; nearly all actives have a fitted effect of over 55% in size
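Image-based read-out: total Hoechst fluorescence of nuclei (405 nm excitation, 500-530 nm emission), with hits raising the fraction of high-intensity nuclei. SW480 colon cells incubated 48 hr with compounds at 37 C.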
IL-1B inflam inh – inflammasome signaling inhibition, IL-1 beta readout. THP-1 LPS/ATP IL-1B secretion, AlphaLISA, 16 h; hits give low values. activity change, % at 57.5 µM. 360,000 compounds, 4.7% hits; in the data active means activity change below about -50%; inconclusive means mostly about -30% to -49%; further: on the % scale 0 is the no-effect control and ±100 the full control effect
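Secreted IL-1B measured by AlphaLISA bead assay after 16 h compound exposure of THP-1 cells; compounds (final up to 57.5 uM) added 1 h before LPS (250 ng/mL) and ATP (1.25 mM) stimulation; lower signal means less secretion.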
DT40 TDP1 CPT – DT40-hTDP1 cell growth loss with CPT; chicken DT40 Tdp1-/-;hTDP1 cells + 20 nM CPT, ATP luminescence, 48 h; Potency, µM (series often up to 46.2 µM), for inactives: top-dose activity change, negative = growth inhibition, most hits filed as inhibitors; 420,000 compounds, 12% hits; further: potency means the concentration at half of the fitted maximal effect; on the % scale 0 is the no-effect control and ±100 the full control effect; nearly all actives have a fitted effect of over 55% in size
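Chicken DT40 Tdp1-/- cells stably complemented with human TDP1 were seeded at 400 cells/well in medium containing 20 nM camptothecin, exposed to pin-transferred compounds, and grown at 37 °C for at least 48 hr. Viability was read as ATP luminescence.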
MCF10A rereplic – DNA re-replication induction in MCF 10a cells | 350,000 compounds, 2.9% hits | MCF 10A DNA re-replication, Hoechst nuclear intensity, 48 h | Potency, µM (titrated, usually from 46.1 µM), for inactives: at the highest dose activity, positive = re-replication, usual class: activators; further: potency means the concentration at half of the fitted maximal effect; % of control where 0% means no effect; nearly all actives have a fitted effect of over 50% in size
BCR signal inh – inhibitors of chronic active B-cell receptor signaling. ABC-DLBCL IkBa-CBG/CBR reporter, luminescence ratio, 4 h. AID 493014. 340,000 compounds, 0.05% hits. Potency, µM (highest dose often 46.1 µM), for the others: at the top dose activity change, negative = inhibition, actives largely listed as inhibitors; active means well fitted inhibition curve with a large enough effect in the signal ratio, with a control signal flat, not every such curve was filed as active; inconclusive means small, poorly fitted or top-dose-only effect, or effect the other way, or a change in a side signal; the % refers to the signal ratio;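 further: potency means the concentration at half of the fitted maximal effect; plate controls were basal doxycycline-induced cells for no effect and cells given 10 µM MG132 for full effect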
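Compounds up to 46 uM were incubated four hours with TMD8 cells whose green CBG68 luciferase is fused to IkappaBalpha; red CBR luminescence normalised the signal, and concentration-effect curves were fitted to fusion, red and ratio data.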
* hit, by the source's call; ? = inconclusive; nt = not tested or not shown. Unless noted, the call rests on the fitted dose curve; in most records, active means well fitted curve in the direction sought with a large enough effect; inconclusive means small, poorly fitted or top-dose-only effect, or another doubt; inactive means no such curve, though single readings can be large; an effect the other way counts as inactive or inconclusive.

SMILES	DT40 TDP1 no CPT	SW480 rerep	IL-1B inflam inh	DT40 TDP1 CPT	MCF10A rereplic	BCR signal inh
CCC(C)(C)C1CCc2nc3ccccc3c(C(=O)OC(C)C(=O)Nc3c(C)n(C)n(-c4ccccc4)c3=O)c2C1 (centres undefined)	?	5.5%	-22.1	23.1µM*	11.9%	?
Cc1ccc(NC(=O)CN(c2ccc(Cl)cc2)S(=O)(=O)c2cc([N+](=O)[O-])ccc2Cl)c(C)c1	14.6µM*	0.3%	-79.4*	?	0.2%	?
COc1cc(-c2coc3c(C(=O)Nc4ccc(C(C)C)cc4)cccc23)ccc1O	20.6µM*	nt	14.2	?	nt	nt
Cn1nc(-c2ccc(NCCO)c([N+](=O)[O-])c2)c2ccccc2c1=O	-1.9%	3.7%	-11.7	14.4%	-16.3%	?
CC(=O)Nc1ccc(NC(=O)Nc2ccccc2)cc1	27.1%	-2.7%	-25.6	-4.3%	0.1%	?
CC(=O)OC1CC2CCC1(C)C2(C)C (centres undefined)	nt	-8.1%	nt	nt	-1.4%	nt
O=C(NN1CC(C(=O)OCc2ccc(Cl)cc2Cl)CC1=O)c1ccccc1 (centres undefined)	19.1%	7.2%	13.7	-0.5%	1.1%	0.0%
CCOC(=O)c1nncc(-c2ccccc2)n1	6.7%	?	-14.2	11.5%	-1.8%	2.4%
CCN(CC)C(=O)CSc1ncnc2c(-c3cccs3)nsc12	?	0.9%	-60.1*	-14.2%	27.0%	?
Cc1ccc(S(=O)(=O)c2nc(S(C)(=O)=O)sc2N2CCC(C)CC2)cc1	14.6µM*	?	-83.7*	14.6µM*	?	?
CCOc1ccc(NC(=O)C(C)Oc2ccc(C#N)cc2)cc1S(=O)(=O)N1CCCC1 (centres undefined)	-18.5%	-18.5%	16.5	-15.8%	-1.1%	?
O=C(Nc1ccccc1)Nc1cc(Cl)cc(Cl)c1	11.6µM*	16.3%	-82.5*	6.51µM*	?	?
O=C(Nc1nnc(S(=O)(=O)N2CCN(c3ccc(F)cc3)CC2)s1)c1ccco1	?	-4.5%	6.8	16.4µM*	-0.7%	13.7%
C[C@@H]1CCCCCCCCC(=O)OCCN[C@H](C)CCCCCCCCC(=O)OCCN[C@H](C)CCCCCCCCC(=O)OCCN1	20.6µM*	?	-58.6*	13µM*	?	5.3%
COc1ccc([C@@H]2C[C@H]3[C@@H](CN2S(=O)(=O)c2ccccc2)C(=O)C[C@@H](c2ccc(C)cc2)N3S(=O)(=O)c2ccc(C)cc2)cc1	?	nt	7.4	-1.1%	nt	nt
Cc1ccc(-c2nc3ccc(Cl)cn3c2Cc2cccc(Cl)c2)cc1	16.4µM*	nt	3.0	?	nt	nt
O=C(Nc1ccccc1)C(c1ccccc1)C1CCCC1 (centres undefined)	-22.3%	?	-91.4*	-5.9%	2.4%	3.5%
N#Cc1cc2c(=O)n3ccccc3nc2n(-c2nnc(SCc3ccccc3F)s2)c1=O	-1.8%	nt	nt	-1.8%	nt	nt
C[C@H]1CN([C@@H](C)CO)C(=O)c2cc(C3=CCCC3)cnc2O[C@@H]1CN(C)C(=O)c1ccncc1	-21.6%	nt	8.9	-15.4%	nt	nt
O=C(O)C1CCN(S(=O)(=O)Cc2ccccc2)CC1	10.7%	2.7%	-13.6	-1.1%	2.5%	1.4%
O=C(CSc1nc(-c2ccccc2)c(-c2ccccc2)[nH]1)N1CCN(S(=O)(=O)c2ccccc2)CC1	18.4µM*	14.5%	?	18.4µM*	4.5%	?
N/C(=N\c1nc2ccccc2o1)NC(=O)c1ccc(F)cc1	13µM*	22.8%	-0.9	13µM*	9.1%	?
Cc1ccc(NC(=O)c2ccc(Cl)c(N3C(=O)C=CC3=O)c2)cc1	2.06µM*	13µM*	-55.6*	1.16µM*	14.6µM*	?
CCOc1ccc(S(=O)(=O)NCCCn2ccnc2)cc1	-17.3%	-8.0%	15.0	?	23.1µM*	4.5%
